Assay results as given in PubChem BioAssay AID434973 (Sanford-Burnham Center for Chemical Genomics, 2010).
Among all 330,000 compounds or so, about 4,900 (1.5%) were called active. The list comes from a sample in which actives are over-represented; it also holds similar structures and randomly drawn compounds. A number with no mark means an inactive call.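 Rule for the calls: active = inhibition above about 50% at the single test dose (limit read from the data); inactive = the rest.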

The compounds below were run against Sentrin-specific protease 7 (Homo sapiens) (UniProt Q9BQF6) (assay: blockers of human SENP7 peptidase activity – biochemical, luminescence, uHTS, primary screen (AID 434973;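 note: plate controls were DMSO with enzyme for no effect and no enzyme buffer wells for full effect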)). Conditions: recombinant SENP7, Z-RLRGG-aminoluciferin luminescence, 40 min; at 5 µM; stronger effect = higher value.
Work on COc1cc(NC(=O)c2cc([N+](=O)[O-])ccc2Br)ccc1NC(=O)c1ccco1 yielded an inhibition of -5.49%.
With Cc1cc(C)nc(-n2ncc3c2CC(c2ccc(C(C)C)cc2)CC3=O)n1 (stereo not given) the inhibition was 9.11%.
With CC1CCN(C(=O)C2CCN(S(=O)(=O)N3CCC4(CC3)OCCO4)CC2)CC1 the inhibition was 6.94%.
Work on COc1ccccc1N1CC(O)=C(c2nc3ccccc3s2)C1=N yielded an inhibition of -12.5%.
For C/C(=N\Nc1nc2ccccc2[nH]1)c1cccs1, the inhibition was 65.2% (active).
Work on CN(C)c1cccc(C(=O)N2CCC(n3nccc3NC(=O)C3CCOC3)CC2)c1 (stereo not given) yielded an inhibition of 9.95%.
In the case of CCCCC(CC)C(=O)Nc1ccc(Cl)cn1 (stereo not given), the inhibition is reported as -1.33%.
CC(C)Cc1ccc(S(=O)(=O)N2CCN(C(=O)c3ccco3)CC2)cc1 gave an inhibition of 3.59%.
Cc1cc(=O)n2[nH]c(-c3cccc(Cl)c3)cc2n1 gave an inhibition of 1.33%.
In the case of CCN(CC)CCn1c2c(c(SCC(=O)Nc3nc4ccccc4s3)nc1=O)CCCC2, the inhibition is reported as 4.47%.
Cc1ccc(/C=N/NC(=O)c2sccc2OCc2ccc(F)cc2)cc1 gave an inhibition of -13.6%.
For COc1ccccc1C(=O)Nc1ccc(NC(=O)c2ccco2)c(C)c1, the inhibition was 50.6% (active).
For C/C(=N\NC(=O)CC(C)C)c1c(C(F)(F)F)[nH]n(-c2nc3ccccc3s2)c1=O, the inhibition was 98.7% (active).
Work on Cc1cccc(S(=O)(=O)N2CN(CC3CCCO3)c3nc4ccccc4nc32)c1 (stereo not given) yielded an inhibition of -0.481%.
In the case of Cc1cc(O)c(NC(=O)c2ccc(C)c([N+](=O)[O-])c2)cc1C, the inhibition is reported as -7.98%.
Work on Cc1ccc(NC(=O)c2ccccn2)cc1S(=O)(=O)N1CCOCC1 yielded an inhibition of -1.52%.
CCC(C)C(N=C1NS(=O)(=O)c2ccccc21)C(=O)N1CCC(C)CC1 (stereo not given) was tested, and the inhibition was 2.08%.
In the case of CCOC(=O)c1ccc(Nc2cc3ccccc3c(=O)[nH]2)cc1, the inhibition is reported as 84.1% (active).
COc1ccc(S(=O)(=O)N2CCOC2CNC(=O)C(=O)NCc2ccc(F)cc2)cc1 (stereo not given) was tested, and the inhibition was 2.2%.
CCn1ccnc1CN(C)C(=O)c1cc(COc2ccc(Cl)cc2OC)on1 showed an inhibition of 5.22%.
O=C(O)c1cccc(N=NN2CCCCCC2)c1 was tested, and the inhibition was 77.8% (active).
Work on COC(=O)CN1C(=O)[C@H]2[C@@H](/C=C/c3ccccc3)N3C(=O)CN(CC4CC4)C(=O)[C@@]3(Cc3ccccc3)[C@H]2C1=O yielded an inhibition of -16.2%.
Work on Cc1ccc2cc(/C=N/Nc3ccc(C(=O)O)cc3)c(Cl)nc2c1 yielded an inhibition of -6.79%.
Clc1ccc(-c2cc(-c3ccccn3)on2)c(Cl)c1 was tested, and the inhibition was 99.4% (active).
For O=C(Nc1ccc(C2CC2(Cl)Cl)cc1)c1cccc([N+](=O)[O-])c1 (stereo not given), the inhibition was 54.2% (active).
O=C(COC(=O)c1ccccn1)NNC(=O)c1ccc([N+](=O)[O-])cc1 was tested, and the inhibition was 4.18%.
Compound COc1cc(NC(=O)c2cccs2)ccc1NC(=O)c1ccccc1Cl has an inhibition of -1.86%.
Cc1ccc(-c2cc(N)on2)cc1 gave an inhibition of -4.29%.
Compound COc1ccccc1-c1nnc(NC(=O)c2ccc3ncsc3c2)o1 has an inhibition of 4.87%.
In the case of CCOC(=O)C1=NNC2(c3ccc(Cl)cc3)C(=O)N(c3cc(C)cc(C)c3)C(=O)C12 (stereo not given), the inhibition is reported as 6.05%.
With O=C1NC(Nc2nc3ccccc3s2)(C(F)(F)F)C(=O)N1C1CCCCC1 (stereo not given) the inhibition was 6.04%.
In the case of O=C(Nc1ccccc1)c1ccc2c(c1)OCO2, the inhibition is reported as 88.5% (active).
C=CCOc1ccc(/C=C2\SC(=S)N(CCC(=O)O)C2=O)cc1 was tested, and the inhibition was 98.9% (active).
Cc1c(Br)c([N+](=O)[O-])nn1CC(=O)N1CCN(Cc2ccccc2)CC1 was tested, and the inhibition was -3.11%.
Work on Cc1ccc(-n2nc(-c3ccco3)cc2C(=O)NCc2cccnc2)cc1 yielded an inhibition of 0.29%.
COc1ccc(C2/C(=C(/O)c3ccc(OC(C)C)cc3)C(=O)C(=O)N2CCCN2CCOCC2)cc1 (stereo not given) showed an inhibition of -3.1%.
For CN(C)S(=O)(=O)c1cc(NC(=O)CN2C(=O)NC3(CCCc4ccccc43)C2=O)ccc1Cl (stereo not given), the inhibition was -13.5%.
In the case of COCCNc1cc(-c2ccccc2)nc2cc(-c3cccc(F)c3)nn12, the inhibition is reported as -7.71%.
O=C(CNCCC1=CCCCC1)Nc1ccccc1N1CCCCCC1 showed an inhibition of -5.33%.
Work on COc1cc(C(=O)OCC(=O)NC23CC4CC(CC(C4)C2)C3)cc(OC)c1OC yielded an inhibition of 7.88%.
With COC(=O)C1=C(C)N(c2ccc(C)cc2)/C(=C/c2ccc(O)cc2)C1=O the inhibition was 8.14%.
For CCCCNC(=O)OC(C)CNC(=O)OC (stereo not given), the inhibition was -1.91%.
Work on S=c1[nH]c(-c2cccs2)cn1-c1ccccc1 yielded an inhibition of -0.786%.
With O=C(NC1CCCC1)C(c1ccccn1)N(C(=O)c1csnn1)C1CCCC1 (stereo not given) the inhibition was 4.87%.
Nc1ccc(-c2nnc(-c3ccccc3)o2)cc1 gave an inhibition of 49.9%.
For N/C(=N\OC(=O)c1ccc([N+](=O)[O-])cc1)c1ccccn1, the inhibition was 94.8% (active).
COc1ccc(NC(=O)C2COc3ccccc3O2)cc1 (stereo not given) gave an inhibition of -20.8%.
Compound Cc1ccc(S(=O)(=O)N2CCOCC2)cc1NC(=O)CSc1nnc(N)s1 has an inhibition of -5.72%.
In the case of Cc1ccc(S(=O)(=O)NC[C@H]2O[C@@H](n3cnc4c(N)ncnc43)[C@H](O)[C@@H]2O)s1, the inhibition is reported as 6.73%.
Work on Cc1ccc(Nc2ncnc3c2cnn3C)c(C)c1 yielded an inhibition of -0.763%.
Work on Cc1cccc(OCC(=O)Nc2ccc(NC(=O)c3ccco3)c(C)c2)c1 yielded an inhibition of 7.42%.
With O=C(CSc1nnnn1-c1ccc(O)cc1)N1N=C(c2ccc3ccccc3c2)CC1c1ccccc1 (stereo not given) the inhibition was 2.06%.
With CCCc1cc(C(=O)Nc2ccc(Cl)cn2)cs1 the inhibition was 76.6% (active).
With O=C(Nc1cccc(NC(=O)c2ccccc2[N+](=O)[O-])c1)c1ccccc1Cl the inhibition was 6.18%.
With COc1ccccc1NC(=O)c1ccc(N2CC3CC(C2)c2cccc(=O)n2C3)c(NC(=O)c2cccnc2)c1 (stereo not given) the inhibition was 70.4% (active).
C=CCNC(=O)c1cc(-c2ccccc2O)on1 was tested, and the inhibition was -13.1%.
Work on O=C(CN1CCN(c2ccccc2F)CC1)c1ccc2c(c1)OCO2 yielded an inhibition of 8.23%.
COc1ccc(S(=O)(=O)N2CCN(c3cnccn3)CC2)cc1 was tested, and the inhibition was 4.46%.
In the case of COc1ccc(-c2cc3ccc(OCc4nn[nH]n4)cc3oc2=O)cc1, the inhibition is reported as 51% (active).
With CCO[C@@H]1OC(C(=O)NC2CC2)=C[C@H](C)[C@H]1CCCO the inhibition was 6.12%.
